# The campaign covered roughly 310,000 compounds. About 14,000 (4.5%) showed an effect of 50% or more. Effects have a minus sign here. What follows is part of a selection rich in strong results, with near analogues and random picks from the rest.
# Molecular target: human ether-à-go-go-related gene (hERG) potassium channel (human, UniProt Q12809)
# Test: primary screen, population patch clamp on CHO cells stably expressing hERG; higher = less effect of the substance
# 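Also: peak tail current of the secondary pulse compared with the same well before compound.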
# human ether-à-go-go-related gene (hERG) potassium channel, sequence (Q12809 whole entry, looked up): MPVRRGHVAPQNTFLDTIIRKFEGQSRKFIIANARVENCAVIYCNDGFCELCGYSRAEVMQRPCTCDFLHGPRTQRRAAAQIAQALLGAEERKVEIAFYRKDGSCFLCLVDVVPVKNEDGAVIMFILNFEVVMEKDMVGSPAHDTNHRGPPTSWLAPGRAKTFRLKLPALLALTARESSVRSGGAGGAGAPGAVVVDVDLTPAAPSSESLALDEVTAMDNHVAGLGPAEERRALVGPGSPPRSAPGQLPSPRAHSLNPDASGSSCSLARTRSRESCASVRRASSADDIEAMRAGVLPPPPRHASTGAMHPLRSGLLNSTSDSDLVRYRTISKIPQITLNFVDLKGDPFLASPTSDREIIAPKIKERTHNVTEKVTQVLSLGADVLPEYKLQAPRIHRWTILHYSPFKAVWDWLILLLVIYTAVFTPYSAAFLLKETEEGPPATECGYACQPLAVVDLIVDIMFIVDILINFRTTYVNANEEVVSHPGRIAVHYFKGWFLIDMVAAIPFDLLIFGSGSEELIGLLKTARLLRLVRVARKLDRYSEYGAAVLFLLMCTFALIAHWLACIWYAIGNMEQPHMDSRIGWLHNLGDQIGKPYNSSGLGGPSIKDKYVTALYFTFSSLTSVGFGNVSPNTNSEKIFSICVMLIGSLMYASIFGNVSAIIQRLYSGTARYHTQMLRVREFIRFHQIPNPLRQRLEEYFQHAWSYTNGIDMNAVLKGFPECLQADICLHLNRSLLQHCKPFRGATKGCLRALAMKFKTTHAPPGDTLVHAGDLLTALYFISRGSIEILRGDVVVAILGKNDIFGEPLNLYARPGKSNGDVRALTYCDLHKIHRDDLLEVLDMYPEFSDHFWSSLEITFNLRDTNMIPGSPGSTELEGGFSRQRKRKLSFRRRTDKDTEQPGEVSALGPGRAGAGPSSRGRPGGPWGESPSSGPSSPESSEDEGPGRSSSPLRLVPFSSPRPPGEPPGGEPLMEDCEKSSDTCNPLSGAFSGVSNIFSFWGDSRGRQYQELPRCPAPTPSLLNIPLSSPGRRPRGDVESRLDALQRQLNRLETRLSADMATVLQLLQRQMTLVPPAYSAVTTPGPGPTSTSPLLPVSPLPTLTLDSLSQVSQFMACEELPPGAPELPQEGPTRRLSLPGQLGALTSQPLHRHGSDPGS
row,SMILES,"hERG current change (%, negative = inhibition) at 10uM"
1,CC(=O)n1cc([C@H]2C=C(C(N)=O)O[C@@H](OCc3ccc(CO)cc3)C2)c2ccccc21,-16.8%
2,COc1ccc(S(=O)(=O)NCc2ccccn2)cc1Br,12.5%
3,CCCOc1ccc2oc(=O)c3c(c2c1)CCCN3C(=O)CN1CCc2ccccc2C1,-24.1%
4,CC(/C=C/c1ccc2c(c1)OCO2)=N\NC(=O)c1ccccc1,10.3%
5,N#CC(C#N)=NNc1ccc(S(=O)(=O)N2CCCC2)cc1,-17.8%
6,Cc1ccc(-n2c(Cc3noc4ccccc34)n[nH]c2=S)cc1,8.59%
7,COc1ccccc1NC(C)=[N+](C)CCNS(=O)(=O)c1ccc(Cl)cc1.[I-],-58.7%
8,CSc1ccccc1NC(=O)Nc1ccc(Cl)cc1,-1.3%
9,O=C(NCCCN1CCN(c2ccccc2F)CC1)Nc1ccc(F)cc1,-66.3%
10,CCOc1ccc(CN2CCN(Cc3[nH]c4ccc(OC)cc4c3C)CC2CCO)cc1 (stereo not drawn),-77.9%
11,O=C(CN1CCC(NC(=O)Nc2ccccc2)CC1)Nc1cccc([N+](=O)[O-])c1,-40.6%
12,CCOC(=O)C1(CCCc2ccccc2)CCN(C(=O)CN2CCOC2=O)CC1,6.35%
13,O=C(CCc1ccccc1)N1CCN(c2ccc([N+](=O)[O-])cc2)CC1,-73.1%
14,Cc1ccc(NC(=O)C2CC(=O)Nc3nncn32)cc1 (stereo not drawn),14.4%
15,Cn1c(CNc2ccc(Cl)cc2)nnc1SCCN1CCCCC1,-46.4%
16,C/C=C(\C)CN1CCC(n2nccc2NC(=O)CCOc2ccccc2)CC1,-31.5%
17,CN(C)CCCN(C(=O)c1ccc(Cl)s1)c1nc2cc3c(cc2s1)OCO3,-69%
18,COCCn1c(Br)nc2c1c(=O)n(C)c(=O)n2C,8.14%
19,CCCOC(=O)C1=C(C)NC2=C(C(=O)C(C(=O)OC)C(C)C2)C1c1ccc(N(CC)CC)cc1 (stereo not drawn),-5.21%
20,CCOC(=O)NC(c1ccc(C(C)C)cc1)C(Cl)(Cl)Cl (stereo not drawn),1.44%
21,CCOc1ccc(NC(=O)Cn2c(=O)n(CCCC(=O)NC3CCN(Cc4ccccc4)CC3)c(=O)c3ccccc32)cc1,-38%
22,COc1ccc(-c2nnc(NC(=O)C3CCCN3S(=O)(=O)c3cccs3)o2)cc1 (stereo not drawn),-3.47%
23,Cl.Clc1cccc(-c2ccc(CNCCCN3CCOCC3)o2)c1,-58.3%
24,CCOC(=O)c1cnc(Nc2nc3ccccc3o2)nc1CSc1nnc(C)s1,-5.06%
